The list is not random: actives were taken first. Their share in the collection is about 1.6%.
FBPA coupling cs – coupling enzyme interference in Giardia aldolase counter-screen. 290,000 tested, 0.67% active. AID 2472. coupling enzyme system counterscreen, AmpLite Red fluorescence. activity change, negative = inhibition, % at 58.2 µM, hits read low; in the data active = activity change below about -30%; note: % is set by controls: 0 for no effect and ±100 for the full control effect
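First, compound is pin-transferred into glyceraldehyde-3-phosphate coupling-enzyme reagent at 57.5 uM final and held 10 min at RT. Next, substrate, coupling system and AmpLite Red are added. After 20 min RT, fluorescence (525/598 nm) is read.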
RXFP1 agonist – agonists of human relaxin receptor RXFP1 | Q9HBX9 | Potency, µM (series often up to 57.5 µM), inactives show at the highest dose activation, hits mostly activators | 370,000 tested, 0.3% active | HEK293T-RXFP1 cAMP TR-FRET, 30 min; response scale: percent of porcine relaxin response, buffer zero; active = well fitted activation curve with a large enough effect; inconclusive = small, poorly fitted or top-dose-only effect; note: potency is the fitted concentration of half-maximal effect; % is set by controls: 0 for no effect and ±100 for the full control effect; nearly all actives have a fitted effect of over 60% in size
Target sequence (Q9HBX9 whole entry, looked up): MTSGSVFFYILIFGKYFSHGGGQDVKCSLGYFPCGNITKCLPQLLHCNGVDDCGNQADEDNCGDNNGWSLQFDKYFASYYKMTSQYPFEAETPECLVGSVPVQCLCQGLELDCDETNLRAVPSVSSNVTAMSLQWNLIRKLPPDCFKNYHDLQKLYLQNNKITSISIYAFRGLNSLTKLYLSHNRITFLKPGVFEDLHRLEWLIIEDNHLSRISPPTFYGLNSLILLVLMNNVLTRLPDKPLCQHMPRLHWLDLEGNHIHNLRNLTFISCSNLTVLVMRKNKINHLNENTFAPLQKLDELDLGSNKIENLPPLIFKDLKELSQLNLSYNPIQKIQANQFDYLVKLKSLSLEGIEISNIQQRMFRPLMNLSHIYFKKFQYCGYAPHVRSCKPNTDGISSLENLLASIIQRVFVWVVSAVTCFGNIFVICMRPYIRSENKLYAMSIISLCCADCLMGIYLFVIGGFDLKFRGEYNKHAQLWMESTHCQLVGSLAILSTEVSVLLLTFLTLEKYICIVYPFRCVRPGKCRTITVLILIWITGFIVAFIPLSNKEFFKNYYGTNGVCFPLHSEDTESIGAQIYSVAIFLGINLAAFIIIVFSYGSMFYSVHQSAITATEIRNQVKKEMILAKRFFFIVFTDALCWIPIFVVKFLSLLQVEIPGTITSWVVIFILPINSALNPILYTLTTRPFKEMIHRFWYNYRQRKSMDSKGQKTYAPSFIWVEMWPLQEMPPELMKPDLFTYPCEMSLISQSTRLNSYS
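cAMP rise read by TR-FRET after 30 min, 37C compound exposure (up to 58 uM) in RXFP1-transfected HEK293 cells with Ro 20174 present. EC50 from Hill-equation fits, with 29 nM porcine relaxin as 100% and buffer as basal.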
gsp antag – gsp mutant antagonism | 340,000 tested, 0.4% active | gsp-mutant cells, cAMP HTRF, 30 min | Potency, µM (top dose mostly 76.9 µM), for the others: at the top dose activity change, negative = inhibition, hits mostly inhibitors | AID 624288; calls by dose curve; cell line not stated here;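 note: intracellular cAMP measured with PDE inhibitor Ro 20-1724 present during compound exposure; potency is the fitted concentration of half-maximal effect; % is set by controls: 0 for no effect and ±100 for the full control effect; nearly all actives have a fitted effect of over 65% in size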
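G418-selected cells were plated in DMEM/10% FBS for 16-24 h at 37C, then treated with compounds plus the PDE inhibitor […] (300 uM solution added) for 30 min at 37C. Intracellular cAMP was measured by HTRF after 30 min lysis at room temperature.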
gsp agonist – activates gsp, the McCune-Albright syndrome mutation; 340,000 tested, 0.13% active; gsp mutant cells, cAMP HTRF, 30 min; Potency, µM (series often up to 76.9 µM), for inactives: top-dose activation (cAMP increase), usual class: activators; active = well fitted activation curve with a large enough effect; inconclusive = small, poorly fitted or top-dose-only effect, or another doubt; inactive = no such curve, though single readings can be large or run the other way; cell line not stated here;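 note: phosphodiesterase inhibitor Ro 20-1724 added with compounds to block cAMP breakdown; potency is the fitted concentration of half-maximal effect; nearly all actives have a fitted effect of over 60% in size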
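Cells stably selected in G418 were plated at 2000/well, grown 16-24 hr, then given compounds in DMSO with the PDE inhibitor […] (300 uM solution added) for 30 min at 37C; cAMP was read by HTRF.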
RXFP1 antag – RXFP1 (human) relaxin receptor antagonism. Q9HBX9. HEK293-RXFP1, relaxin-stimulated cAMP HTRF, 30 min; stronger effect = lower value. activity change, negative = inhibition, % at 57.5 µM. 350,000 tested, 0.59% active. AID 1259400;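 active = activity change of -60% or lower, but not beyond a set lower limit; inconclusive = change between -60% and -40%, or beyond the set limit; inactive = change above -40%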; note: % is set by controls: 0 for no effect and ±100 for the full control effect
Giardia kill – kills Giardia lamblia; Giardia lamblia trophozoite viability; activity change, % at 7.66 µM, hits read low; 340,000 tested, 0.15% active; AID 540267; in the data active = activity change below about -80%; inconclusive = between about -30% and that limit;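 note: parasites exposed to compound for two days anaerobically before the ATP read; % is set by controls: 0 for no effect and ±100 for the full control effect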
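Giardia trophozoites, 100 cells per well, were exposed to compounds for 48 hrs at 37 deg C under anaerobic conditions; viability was then read as ATP content by bioluminescence after 15-30 min at room temperature.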
An asterisk follows results filed as active; ? = inconclusive; . = not tested or not shown; ! = repeats disagree; [ ] = remark or other dose.

SMILES	FBPA coupling cs	RXFP1 agonist	gsp antag	gsp agonist	RXFP1 antag	Giardia kill
NC[C@H]1O[C@H](O[C@H]2[C@H](O)[C@@H](O[C@H]3O[C@H](CO)[C@@H](O)[C@H](N)[C@H]3O)[C@H](N)C[C@@H]2N)[C@H](N)[C@@H](O)[C@@H]1O	.	.	.	.	15.0	.
Cn1c(=O)c2sccc2n2c(CCCC(=O)NCc3ccco3)nnc12	1.9	14.1µM*	5.9%	?	4.9	25.7
CC(=O)c1c(O)cccc1O	1.4	.	.	.	.	.
CCNc1nc(N)c(C(=O)C23CC4CC(CC(C4)C2)C3)s1	-0.8	3.8%	-13.4%	-15.1%	-67.6*	5.7
COc1ccccc1CNC(=O)COC(=O)c1ccc(C(=O)c2ccccc2)cc1	.	.	-2.0%	6.5%[15.4 µM]	-12.5	-16.7
Nc1ncnc2c1nc(N1CCCCC1)n2[C@@H]1O[C@@H]2COP(=O)(O)O[C@H]2[C@H]1O	1.4	.	.	.	.	.
c1ccc2c(c1)c1c3n2CCNC3CCC1 (stereo not given)	-50.3*	0.6%	-8.2%	-14.7%	-8.7	3.1
OCCC1CN(Cc2cccc(C(F)(F)F)c2)CCN1Cc1ccccc1 (stereo not given)	0.4	-3.2%	10.7%	-17.7%[15.4 µM]	-16.6	33.2
COc1cc(NC(=O)Cn2c(=O)n(Cc3ccccc3Cl)c(=O)c3cc(OC)c(OC)cc32)cc(OC)c1	.	25.1µM*	.	.	.	.
CC(C)(C)C(=O)N1CCN(c2ccc(NC(=O)c3ccc([N+](=O)[O-])o3)cc2)CC1	-0.2	2.7%	-5.9%	3.9%	11.6	-81.1*
Cc1snc(S(=O)(=O)/C(C#N)=N/Nc2cccc(C(F)(F)F)c2)c1C#N	9.6	0.0%	35.5µM*	7.6%	-3.8	-6.0
COc1ccc(Br)cc1CN(C)CC(O)COc1ccc(Br)cc1 (stereo not given)	2.3	0.4%	-13.6%	-8.6%[15.4 µM]	-63.5*	-9.1
COc1ccc2c(c1)OCC1=C2CCC2(C)C(=O)CC=C12 (stereo not given)	-34.0*	0.8%	.	.	.	.
COc1ccc(CCN=c2c([N+](=O)[O-])nn(-c3cccc(C)c3)n2O)cc1OC	0.6	3.6%	-3.2%	-4.4%	1.2	?
Cc1sc(-n2c(C)cc(/C=C3\SC(=S)NC3=O)c2C)c(C#N)c1C	2.6	1.1%	-39.1%	9.6%	-105.5*	-1.6
Cc1cccc(OCCn2c(CCNC(=O)C3CCCCC3)nc3ccccc32)c1	.	.	.	.	.	18.1
O=[N+]([O-])c1ccccc1-c1ccc(C(=S)N2CCCCC2)o1	-16.2	0.7%	-15.2%	-4.4%[15.4 µM]	-9.5	3.6
Cn1c(N)c(NC(=S)NC2CCCCC2)c(=O)n(C)c1=O	.	.	11.9%	19.6%	1.5	3.2
O=C(NCCO)Nc1ccc2nsnc2c1	-4.4	0.1%	3.3%	-34.1%	5.7	-23.0
COc1ccc(CSc2nc(C)cc(=O)[nH]2)cc1Br	13.3	1.1%	?	4.5%	-1.2	-14.4
N#Cc1c(N(CCO)CCO)nc(N)c2c(N)nc3c(c12)CC(=O)N3Cc1cccs1	-31.1*	5.9%	10.6%	18.2%	1.4	-16.9
Cc1cccc2cc(C#N)c(NCc3ccccc3)nc12	-44.3*	-0.8%	0.5%	0.4%	-2.9	-2.2
COC(=O)c1ccc(CC(=O)c2ccc(O)cc2O)o1	0.9	4.1%	?	3.6%	-14.4	-17.3
CC(c1ccccc1)N(CCC(c1ccccc1)C1CCOC(C)(C)C1)C(=O)c1ccco1 (stereo not given)	2.2	1.3%	?	-20.4%	?	-7.3
CN(Cc1ccccc1)C(=O)c1ccc([N+](=O)[O-])o1	1.3	-1.5%	6.3%	17.0%	4.1	-87.0*
CCc1ccc2nc(N(CCN(C)C)C(=O)c3ccc4ncsc4c3)sc2c1	.	1.4%	1.2%	13.7%[15.4 µM]	-67.6*	25.5
Cc1coc2c1C(=O)C(=O)c1c-2ccc2c1CCCC2(C)C	-39.9*	-0.4%	-12.0%	?	-2.5	-16.0
COc1ccc(-n2c(NC(=O)c3ccc(Br)o3)c(C#N)c3nc4ccccc4nc32)cc1	-15.9	13.2%	.	.	.	.
Cc1cc2nc3c(=O)[nH]c(=O)nc-3n(C)c2cc1C=O	-38.1*	.	.	.	.	.
C[C@H]1CC[C@H]2C(=O)N3[C@H](c4ccc(Br)cc4)[C@@H](C)CC[C@H]3C(=O)N2[C@@H]1c1ccc(Br)cc1	2.7	.	.	.	.	.

Bioassay records (PubChem BioAssay)
